From PubChem BioAssay (NCI) come the findings set out here.

This is part of a sample that, as a whole, favours compounds with a hit. Of some 83,000 tested, about 20% had one in any assay.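 Method: cells in 96-well plates; compound added at one concentration; 48 h incubation; percent growth measured; values under 10 scored active.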 A number with no mark means an inactive call. Active and inactive are the calls of the source.

The subject of the experiment is SR leukemia. The experiment in a line: NCI-60 one-dose screen, 48 h (100 = growth as untreated, 0 = no growth, -100 = all killed). The note with it: 10 µM unless noted.
Turning to `N#C/C(=C\c1ccc(-c2ccc(Cl)cc2)o1)C(=O)Nc1ncc(Cc2ccc(Br)cc2)s1`, the growth was 16.8%.
For `O=C(COc1ccc(/C=C2\C(=O)Nc3ccc(Cl)cc32)cc1)Nc1ccc(Cl)cc1`, the growth is 44.9%.
On to `CC(O)c1cccc(/C(N)=N/C(N)=N/c2nc3ccccc3s2)c1` (stereo not drawn), for which the growth was 82.3%.
Consider `O=C(CN1CCN(c2cc(=O)[nH]c3ccc(F)cc23)CC1)N(c1ccccc1)c1ccccc1`, for which the growth is 90.8%.
`Cn1c(SCC(=O)c2ccc(Br)cc2)nc2ccccc2c1=O`: the growth is 89.6%.
`NC(N)=NS(=O)(=O)c1ccc(N=Nc2c(N)nn(-c3ccc([N+](=O)[O-])cc3[N+](=O)[O-])c2N)cc1`: the growth was 107%.
For `Cc1cc2nc3c4cc(C#N)ccc4n(CCN(C)C)c3nc2cc1C`, the growth is 0.51% (active).
On to `O=C(CCCCCCN1CC(=O)N2[C@@H](c3cccs3)c3[nH]c4ccccc4c3C[C@H]2C1=O)NO`, for which the growth is 35.6%.
In the case of `O=C(CSc1nc2ccccc2c(=O)n1CCc1ccccc1)Nc1ccc(S(=O)(=O)Nc2ccc(Cl)nn2)cc1`, the growth was 95.9%.
Take `CC1=C(C)C(=O)C(Nc2ccc(C)c(C)c2)=C(Br)C1=O`: the growth was 43.6%.
With `COc1cc(/C=C2/C(=O)Nc3ccc(Cl)cc32)ccc1OCc1ccc(Cl)cc1`, the growth is 41.9%.
`Cc1ccc2c(n1)C(=O)C(Cl)=C(Nc1ccc(C(C)C)cc1)C2=O`: the growth is 3.93% (active).
Consider `CN1CCN(c2ccc(Nc3nc(NCCNS(=O)(=O)c4ccccc4)c4sccc4n3)cc2)CC1`, for which the growth is 117%.
